# Source: PubChem (National Center for Advancing Translational Sciences (NCATS))
# This is a sample that favours compounds with a hit; in the whole collection about 10% have one here.
# G9a block: qHTS Assay for Inhibitors of Histone Lysine Methyltransferase G9a; AID 504332, 2011; 350,000 compounds, 8.8% hits; G9a H3K9 monomethylation, AlphaScreen, 2 h; Potency, µM (doses to about 102 µM), without a hit: at the highest dose activity, negative = inhibition, actives largely listed as inhibitors; further: potency means the concentration at half of the fitted maximal effect; on the % scale 0 is the no-effect control and ±100 the full control effect; nearly all actives have a fitted effect of over 75% in size
# Target sequence (Q96KQ7 913-1193 limits assumed): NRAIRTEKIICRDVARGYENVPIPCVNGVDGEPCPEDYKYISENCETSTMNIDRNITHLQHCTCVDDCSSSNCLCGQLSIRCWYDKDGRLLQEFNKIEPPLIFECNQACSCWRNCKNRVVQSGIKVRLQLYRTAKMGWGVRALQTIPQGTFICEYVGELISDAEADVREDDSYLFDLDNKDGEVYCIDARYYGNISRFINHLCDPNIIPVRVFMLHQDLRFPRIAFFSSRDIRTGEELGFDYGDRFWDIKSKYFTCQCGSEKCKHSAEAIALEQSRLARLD
#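 Using a bead-based AlphaScreen, monomethylated H3K9 product from 2 h room-temperature reactions (G9a 20 nM, peptide 500 nM, SAM 20 uM) was detected with 0.5 ug/mL rabbit anti-H3K9me1 antibody.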
# CtBP-E1A blk: qHTS Assay for Inhibitors of the CtBP/E1A Interaction | CtBP / adenovirus E1A interaction (AlphaScreen) | AlphaScreen GST-E1A/His-CtBP binding, 1536-well; active compounds read low | activity change, % (test concentration not listed) | 340,000 compounds, 0.49% hits; in the data active means activity change below about -65%; inconclusive means mostly about -30% to -63%; further: on the % scale 0 is the no-effect control and ±100 the full control effect
#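 AlphaScreen with 125 nM GST-E1A and 125 nM His-CtBP (5X stocks) in Tris pH 8.0, 300 mM NaCl, BSA, Tween 20, TCEP. Compounds preincubated 2 h at 37 deg C, then glutathione donor/nickel acceptor beads added for 1 h at 37 deg C in dark.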
# HP1b chromo inh: HTS for Inhibitors of HP1-beta Chromodomain Interactions with Methylated Histone Tails | AlphaScreen HP1-beta / biotin-H3K9me3 peptide binding | Potency, µM (titrated, usually from 114 µM), for the others: at the top dose activity change, negative = inhibition, actives largely listed as inhibitors | 390,000 compounds, 0.56% hits | AID 540317, 2011; further: potency means the concentration at half of the fitted maximal effect; nearly all actives have a fitted effect of over 70% in size
# Target sequence (P83916 whole entry, looked up): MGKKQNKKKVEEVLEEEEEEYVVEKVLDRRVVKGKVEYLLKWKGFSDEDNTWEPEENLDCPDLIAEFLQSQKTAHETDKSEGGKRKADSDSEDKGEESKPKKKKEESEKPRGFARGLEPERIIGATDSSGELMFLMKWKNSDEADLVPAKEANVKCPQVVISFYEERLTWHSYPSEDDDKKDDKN
#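 AlphaScreen: HP1-beta (50 nM) preformed 30 min with biotin-H3(1-18)K9me3 peptide (50 nM) in PBS pH 7.4, 0.01% Tween-20. Compound added for 30 min at RT, then streptavidin donor/nickel chelate acceptor beads (10 ug/mL) for 30 min.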
# JMJD2A Tudor inh: qHTS Assay for Inhibitors of JMJD2A-Tudor Domain. Lysine-specific demethylase 4A (Homo sapiens), O75164. AlphaScreen JMJD2A-Tudor / H3K4me3 peptide binding. Potency, µM (highest dose often 114 µM), without a hit: top-dose activity change, negative = inhibition, most hits filed as inhibitors. 390,000 compounds, 4.4% hits. AID 504339, 2011; further: potency means the concentration at half of the fitted maximal effect; on the % scale 0 is the no-effect control and ±100 the full control effect; nearly all actives have a fitted effect of over 50% in size
# BAZ2B inh: qHTS Assay for Inhibitors of BAZ2B; Bromodomain adjacent to zinc finger domain protein 2B (Homo sapiens), Q9UIF8; AlphaScreen BAZ2B-H3K14Ac peptide displacement; Potency, µM (top dose mostly 114 µM), for inactives: at the top dose activity change, negative = inhibition, actives largely listed as inhibitors; 360,000 compounds, 4.4% hits; further: potency means the concentration at half of the fitted maximal effect; on the % scale 0 is the no-effect control and ±100 the full control effect; nearly all actives have a fitted effect of over 60% in size
#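 BAZ2B (50 nM) with biotin-H3(5-23)K14Ac peptide (50 nM) in PBS pH 7.4, 0.01% Tween-20, preformed 30 min, then compound 30 min at room temperature; top concentration 110uM. AlphaScreen streptavidin donor/nickel chelate acceptor beads (10 ug/mL final), 20 min dark, signal read.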
# Six1-Eya2 inh: qHTS Assay for Inhibitors of the Six1/Eya2 Interaction; Homeobox protein SIX1 (Homo sapiens) + Protein phosphatase EYA2 (Homo sapiens), …; AlphaScreen GST-Six1/His-Eya2 binding, biochemical; active compounds read low; 360,000 compounds, 0.56% hits; activity change, % (concentration not given with the values); AID 651725, 2012; in the data active means activity change below about -65%; inconclusive means mostly about -30% to -63%; further: on the % scale 0 is the no-effect control and ±100 the full control effect
#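 GST-Six1 + His-Eya2 (5X stock: 250/500 nM); Tris pH 8.0, 300 mM NaCl, 0.05% BSA, 0.02% Tween 20; GSH donor/Ni acceptor beads; 1 h 37 °C dark; AlphaScreen readout.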
# * hit, by the source's call; ? = inconclusive; . = no result shown; [ ] = dose if it differs, or a comment. Unless noted, the call rests on the fitted dose curve; in most records, active means well fitted inhibition curve with a large enough effect; inconclusive means small, poorly fitted or top-dose-only effect; inactive means no such curve, though single readings can be large or run the other way.
SMILES,G9a block,CtBP-E1A blk,HP1b chromo inh,JMJD2A Tudor inh,BAZ2B inh,Six1-Eya2 inh
O=C(O)c1cc(-c2ccc(/C=N/Nc3ccc(Cl)cc3)o2)ccc1Cl,?,-5,-2%,?,-34%,0
Cc1cc(C)c(S(=O)(=O)Nc2cccc(-c3cn4ccccc4n3)c2)c(C)c1,-36%[59 µM],.,45%,5µM*,-28%,.
COc1ccc(C(C)(C)C)cc1NC(=S)NCCN1CCOCC1,45µM*,0,-13%,-18%,-13%,0
Cc1oc(S(=O)(=O)N2CCCCC2)cc1NC(=O)Nc1ccc(F)cc1,.,.,34%,-4%,14%,0
Cc1cc(C)c(CN2CCN(C(=O)CC[C@H]3O[C@@H](n4ccc(=O)[nH]c4=O)[C@H](O)[C@@H]3O)CC2)c(C)c1,.,-10,.,.,.,-5
CC(=O)Nc1ccc(S(=O)(=O)NC2=C(N3CCN(C)CC3)C(=O)c3ccccc3C2=O)cc1,50µM*,.,0%[57 µM],-25%,32µM*,-7
N#CCCn1cc(C(=O)Nc2ccc(C(=O)O)cc2)c(-c2cccs2)n1,11%[59 µM],.,18%,16µM*,-6%,0
COc1ccc(/C=N/NC(=S)SC)cc1OC,-33%,-18,36%,-27%,?,-15
CCC(C)N=C1Sc2nc3ccc(C)cc3cc2CN1CCOC (stereo not given),5µM*,3,-10%,45µM*,-19%,6
O=C(CCn1cccn1)N1CCCC(Nc2ccc(F)c(F)c2)C1 (stereo not given),.,-17,.,.,.,7
NC(=O)c1nsc(C(=O)N(CC(=O)NC2CCCC2)Cc2ccc3c(c2)OCO3)c1N,-6%,.,32%,3%,0%,11
CSc1ccccc1-c1nnc(NC(=O)Cc2ccccc2)o1,44%[59 µM],-26,45%,3%,-13%,-5
COc1cc(/C=C(\C#N)C(N)=O)cc(CSc2nc3ccccc3s2)c1O,5µM*,.,.,.,.,.
Nc1nnc(SCC(=O)N2CCCCC2)s1,51%,-1,23%,-5%,-23%,-2
O=C(O)c1cccc(S(=O)(=O)Nc2ccc(-c3ccccc3)cc2)c1,.,0,14%,-20%,.,-1
O=C(O)CSc1c[nH]c2ccccc12,-45%[59 µM],0,23%,-10%,-11%,23
CCCc1nnc(SCc2ccc(OC)cc2)n1N,-27%[12.7 µM],9,?,14µM*,4%,12
CSc1nc(N)c2ncn([C@@H]3O[C@H](COP(=O)(O)OP(=O)(O)OP(=O)(O)O)[C@@H](O)[C@H]3O)c2n1,37%[59 µM],.,.,.,.,.
O=C(NCC(c1cccnc1)N1CCOCC1)c1cccs1 (stereo not given),45µM*,4,38%,9%[57.1 µM],-10%,12
Cc1c(Cl)cccc1NC(=O)CCN1CCOCC1,40µM*,8,32%,-3%,4%,-1
Cc1ccc(NC(=O)CNC(=O)c2cccc(C)c2)nc1,2%,4,-7%,-16%,-25%,5
CC(C)(CNS(=O)(=O)c1ccc2ccccc2c1)N1CCOCC1,?,2,47%,-5%,4%,23
O=C(c1ccc(Cl)cc1[N+](=O)[O-])N(Cc1ccccc1)Cc1ccccc1,79µM*,.,.,.,?,.
O=C(Nc1nc(Nc2cc(F)cc(F)c2)nc(NC2CCCC2)n1)OCc1ccccc1,.,.,.,-18%,.,.
Cc1ccccc1N=Nc1c(O)[nH]c2ccccc12,.,2,-5%,?,.,5
SMILES,G9a block,CtBP-E1A blk,HP1b chromo inh,JMJD2A Tudor inh,BAZ2B inh,Six1-Eya2 inh
O=C(NCCCSc1ccccc1)c1cc(Cl)ccc1O,35µM*,-23,88%,33%,50µM*,-11
CCCCOc1ccc(C2C(C(=O)c3cccs3)=C(O)C(=O)N2CCN2CCOCC2)cc1 (stereo not given),.,1,27%,-17%,-7%,4
COc1ccc2c(c1)c(=O)c(S(=O)(=O)c1ccc(Cl)cc1)cn2Cc1cc(C)ccc1C,-11%[59 µM],.,33%,-3%,-4%,.
CN1CCN(c2ccc(S(=O)(=O)N3CCCCC3)cc2NC(=O)/C=C/c2ccc(Cl)c([N+](=O)[O-])c2)CC1,35µM*,-14,?,45µM*,?,-26
COc1ccc(OC)c(NC(=O)Nc2nnc(N3CCCCC3C)s2)c1 (stereo not given),.,-15,37%,-9%[11.4 µM],?,-17
O=C(O)c1ccccc1NC(=S)NC(=O)c1cccc2ccccc12,50µM*,-15,-2%,-10%,?,-4
CC(=O)c1sc2nsc(SCCN3CCCC3)c2c1N,-75%[59 µM],-20,?,89µM*,?,-22
Cc1ccc(-c2cnc(-c3ccncc3)o2)cc1,?,-14,38%,-9%[57.1 µM],1%,5
OC(CCN1CCCCC1)c1ccc(-c2ccccc2)cc1 (stereo not given),4%,1,13%,-8%,-2%,-1
Cc1ccc2ccc(C(Nc3ccccn3)c3ccccc3)c(O)c2n1 (stereo not given),14µM*,-5,4%,?,?,-2
CC(Sc1nnc(-c2cc3ccccc3o2)n1-c1ccccc1)C(=O)O (stereo not given),8.9µM*,5,30%,-18%,6%,3
CCCCN(C)C(=O)Cn1cnc2sc(C)c(S(=O)(=O)N3CCC(C)CC3)c2c1=O,1%[59 µM],.,35%,-14%,4%,.
CC(C)(C)S(=O)(=O)/C(C#N)=C/c1sccc1C1OCCO1,0%,2,-11%,71µM*,-13%,-12
CCOc1ccc2nc3c(cc2c1)CN(CCCO)C(=NCCOC)S3,32µM*,-9,-17%,-11%[11.4 µM],-5%,-27
N#CC(=C(\N)Sc1ccccc1N)/C(C#N)=C(/N)Sc1ccccc1N,32µM*,.,.,.,.,.
CCC1CCc2nc3sc(C(=O)Nc4ccc(C)cc4C)c(N)c3cc2C1 (stereo not given),3%[59 µM],.,22%,0%,-1%,.
N=C1/C(=C\c2ccc(-c3cccc(C(=O)O)c3)o2)C(=O)N=C2SC=C(c3ccccc3)N12,11µM*,?,?,-21%[11.4 µM],22µM*,-15
CCc1ccc2nc(NC(=O)C3CSC4(C)CCC(=O)N34)sc2c1 (stereo not given),28µM*,-5,22%,-12%,-34%,-15
O=C(NCCNC(=O)c1ccccc1Cl)c1ccco1,50µM*,13,-3%,79µM*,16%,1
O=C(CSc1ccccc1C(=O)O)c1ccc([N+](=O)[O-])cc1,20µM*,.,?,20µM*,?,-6
CCCNc1cc(=S)nc(N)[nH]1,0.63µM*,-22,?,22µM*,-30%,-11
C=CCc1ccc(OCCCCNC(C)CC)c(OC)c1 (stereo not given),14µM*,-3,-19%,14µM*,-32%,5
CC1CN(CCS(=O)(=O)c2cc(Cl)ccc2Cl)CC(C)O1 (stereo not given),-12%,5,18%,1%,2%,-5
CN(C)c1ccc(S(=O)(=O)NCC(=O)OCC(=O)Nc2cccc(Cl)c2)cc1[N+](=O)[O-],56µM*,1,-21%,?,?,-4
